Several values for one entry are separate records, joined by “and”; a condition that tells them apart may be missing. Equal values may be shown once. Results filed as inconclusive are left out. Activity calls are given as the source filed them. Calls follow the shape of the dose curve; as a rule, active = well fitted inhibition curve with a large enough effect; inconclusive = small, poorly fitted or top-dose-only effect; inactive = flat fitted curve, though single readings scatter.
The compounds below were run on KB-3-1 (assay: Cytotoxic Profiling of Annotated Libraries Using Quantitative High-Throughput Screening (AID 1296008; also: nearly all actives have a fitted effect of over 60% in size)). Conditions: Five cell lines viability, CellTiter-Glo ATP luminescence, 48-72 h; max response: hits give low values.
How it was run: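 Cytotoxicity was measured as CellTiter-Glo ATP luminescence, read after 10 min at room temperature. Compound treatment of the cells lasted 48 or 72 hr at 37 degrees Celsius in a qHTS format.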
% is scaled to controls: 0 for no effect and ±100 for the full control effect.

SMILES	max response
CCC(C)[C@@H](N)C(=O)O (some centres not stated)	1.62% (inactive)
CC(C)[C@H](N)C(=O)OCC(CO)OCn1cnc2c(=O)[nH]c(N)nc21 (some centres not stated)	3.14% (inactive)
NC(N)=NCC1COc2ccccc2O1 (configuration not stated)	-6.36% (inactive)
S=C=Nc1ccc(N=C=S)cc1	-15.9% (inactive)
CCCCCCCCCc1ccc(OCCOCCO)cc1	-16.4% (inactive)
CC1(C)S[C@@H]2[C@H](N3C(=O)C(c4ccccc4)NC3(C)C)C(=O)N2[C@H]1C(=O)O (some centres not stated)	3.76% (inactive)
O=P(O)(O)CP(=O)(O)O	-3.6% (inactive)
CCC(Cc1c(I)cc(I)c(O)c1I)C(=O)O (configuration not stated)	-4.91% (inactive)
Cc1cccc(Nc2ncccc2C(=O)O)c1C	14.2% (inactive)
CCCCCCCCCC(=O)NO	-3.47% (inactive) and -15% (inactive)
CCCCCCOC(=O)c1cccnc1	6.05% (inactive)
C[Si](C)(C)O[Si](C)(C)C	-5.55% (inactive)
Cc1ncc(COP(=O)(O)O)c(CN)c1O	-6.16% (inactive)
CC(=O)[O][Al][O]C(C)=O	-5.29% (inactive)
COc1ccc(/C=N/NC(=O)c2ccncc2)c(C(=O)O)c1OC	-1.02% (inactive)
C=CC(C)(O)CC/C=C(\C)CCC=C(C)C (configuration not stated)	0.0537% (inactive)
CCCCO	-19.5% (inactive)
C[C@@H](O)[C@H]1C(=O)N2C(C(=O)[O-])=C(SC3Cn4cnc[n+]4C3)[C@H](C)[C@H]12 (some centres not stated)	1.34% (inactive)
CC(C)N1CCN(c2ccc(OC[C@H]3CO[C@](Cn4cncn4)(c4ccc(Cl)cc4Cl)O3)cc2)CC1	0.302% (inactive)

SMILES	max response
C[C@@H]1C/C=C/C=C/C=C/C=C/[C@H](O[C@@H]2O[C@H](C)[C@@H](O)[C@H](N)[C@@H]2O)C[C@@H]2O[C@](O)(C[C@@H](O)C[C@H]3O[C@@H]3/C=C/C(=O)O1)C[C@H](O)[C@H]2C(=O)O	3.94% (inactive)
Cc1ccc(S(=O)(=O)NCl)cc1	2.64% (inactive)
NC(=O)c1cc[n+](CC2=C(C(=O)O)N3C(=O)[C@@H](NC(=O)C(c4ccccc4)S(=O)(=O)[O-])[C@H]3SC2)cc1 (some centres not stated)	1.04% (inactive)
CNCC(O)c1ccc(OC(=O)C(C)(C)C)c(OC(=O)C(C)(C)C)c1 (configuration not stated)	-7.58% (inactive)
CC(=O)[C@@]1(O)CC[C@H]2[C@@H]3C=C(Cl)C4=CC(=O)[C@@H]5C[C@@H]5[C@]4(C)[C@H]3CC[C@@]21C	1.37% (inactive)
CC(C)(O/N=C(\C(=O)N[C@@H]1C(=O)N2C(C(=O)[O-])=C(C[n+]3ccccc3)CS[C@H]12)c1csc(N)n1)C(=O)O	-11.3% (inactive)
CCCCC(CC)CCC(CC(C)C)OS(=O)(=O)O (configuration not stated)	11% (inactive) and -8.89% (inactive)
C[C@@H]1O[C@@H]1P(=O)(O)O	-3.35% (inactive)
OC[C@H]1O[C@@](CO)(O[C@H]2O[C@H](CO)[C@@H](O)[C@H](O)[C@H]2O)[C@@H](O)[C@@H]1O	8.24% (inactive)
C[Se]CC[C@H](N)C(=O)O	0.415% (inactive)
CCN(CC)C(=O)c1cccnc1	-8.56% (inactive)
CC(=NCc1ccccc1)c1ccccc1O	-11.4% (inactive)
CCN(CC)CCOc1ccc2nc(N(C)C)sc2c1	-23.9% (inactive)
C=CC[N+]1([C@H]2C[C@H]3[C@@H]4CC[C@H]5C[C@H](O)[C@@H](N6CCOCC6)C[C@]5(C)[C@H]4CC[C@]3(C)[C@H]2OC(C)=O)CCCC1	7.82% (inactive)
COc1ccc2cc([C@H](C)CO)ccc2c1	0.171% (inactive)
CCOC(=O)Cc1ccc(-c2ccccc2)cc1	6.55% (inactive)
CC(/C=C/C=C(\C)C(=O)O[C@@H]1O[C@H](CO[C@@H]2O[C@H](CO)[C@@H](O)[C@H](O)[C@H]2O)[C@@H](O)[C@H](O)[C@H]1O)=C\C=C\C=C(C)\C=C\C=C(/C)C(=O)O[C@@H]1O[C@H](CO[C@@H]2O[C@H](CO)[C@@H](O)[C@H](O)[C@H]2O)[C@@H](O)[C@H](O)[C@H]1O	1.72% (inactive)
CN1c2c(nc(N)[nH]c2=O)NCC1CNc1ccc(C(=O)NC(CCC(=O)O)C(=O)O)cc1 (configuration not stated)	9% (inactive)
